What all share (test): NCI-60 one-dose screen, 48 h (100 = growth as untreated, 0 = no growth, -100 = all killed)
The subject of one assay is NCI-H23 lung. Conditions: 10 µM unless noted.
The subject of another assay is NCI-H226 lung. Conditions: 10 µM unless noted.
For a further assay, the system named is NCI-H322M lung. Conditions: 10 µM unless noted.
The next assay concerns HOP-62 NSCLC. Conditions: 10 µM unless noted.
The next assay concerns NCI-H460 lung. Conditions: 10 µM unless noted.
Another assay relates to HOP-92 NSCLC. The following applies: 10 µM unless noted.
The test system of a further assay is NCI-H522 lung. The following applies: 10 µM.
For the next assay, the system named is 786-0 renal. Conditions: 10 µM unless noted.
Another assay has as its system COLO 205 colon. Conditions: 10 µM unless noted.
For the next assay, the system named is DU-145 prostate. Conditions: 10 µM unless noted.
In another assay the test system is K-562 leukemia. The following applies: 10 µM unless noted.
For another assay, the system named is MALME-3M melanoma. The following applies: 10 µM unless noted.
A further assay relates to MDA-MB-231 breast. Conditions: 10 µM unless noted.
For the next assay, the system named is RXF 393 renal. Conditions: 10 µM unless noted.
A further assay relates to SF-268 CNS. The following applies: 10 µM unless noted.
The next assay concerns SF-295 CNS. Conditions: 10 µM unless noted.
The subject of another assay is SF-539 CNS. Conditions: 10 µM unless noted.
In the next assay the test system is UACC-257 melanoma. The following applies: 10 µM unless noted.
The subject of another assay is M14 melanoma. The following applies: 10 µM unless noted.

About 83,000 compounds went through this panel and 20% of them were active in at least one assay; those are over-represented in the sample as a whole.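 In brief: 96-well plates, 48 h treatment, single concentration, percent growth endpoint.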 Unmarked numbers belong to inactive results. The source made the active and inactive calls. How the source made its calls: active means growth percent below 10; inactive means the rest.

For the compound `CC1CN(/N=C/c2ccc([N+](=O)[O-])o2)C(=N)O1` (configuration not stated), the growth in the assay on NCI-H23 lung was 97.1%; in the assay on NCI-H226 lung, 96.3%; in the assay with NCI-H322M lung, 117%; with HOP-62 NSCLC, 103%; with NCI-H460 lung, 96%; in the assay on HOP-92 NSCLC, 88.8%. For the same compound, the growth was 87.8% with NCI-H522 lung; 108% in the assay with 786-0 renal; 113% with COLO 205 colon; 121% in the assay on DU-145 prostate; 108% in the assay with K-562 leukemia; 78.8% with MALME-3M melanoma. For the same compound, the growth in the assay with MDA-MB-231 breast is 102%; in the assay with RXF 393 renal, 102%; with SF-268 CNS, 90.1%; in the assay with SF-295 CNS, 88.9%; in the assay on SF-539 CNS it was 96.9%; in the assay with UACC-257 melanoma, 99.5%. Also, in the assay with M14 melanoma, the growth is 106%.

For `O=CN1N=C(c2ccc(Nc3ccnc4cc(Cl)ccc34)cc2)CC1c1ccc(Cl)cc1` (configuration not stated), the growth in the assay on NCI-H23 lung was 39.2%; in the assay with NCI-H226 lung it was 52.6%; in the assay with NCI-H322M lung, 44.1%; with HOP-62 NSCLC it was 33.8%; in the assay on NCI-H460 lung, 6.99% (active); with HOP-92 NSCLC it was 49.5%. Besides, the growth with NCI-H522 lung is 26.9%; with 786-0 renal, 27.9%; in the assay with COLO 205 colon, 12.1%; in the assay on DU-145 prostate, 10%; in the assay on K-562 leukemia it was 9.53% (active); with MALME-3M melanoma, 34.5%. In addition, the growth was 31.2% in the assay on MDA-MB-231 breast; 17.5% with RXF 393 renal; 34.9% with SF-268 CNS; -1.08% (active) in the assay on SF-295 CNS; -0.113% (active) with SF-539 CNS; 77.7% in the assay on UACC-257 melanoma. The growth in the assay with M14 melanoma was 39.3%.

With `N#Cc1c(-c2ccc(F)cc2)n2c(nc1=O)SC(=O)C2=O`, the growth is 98.6% in the assay on NCI-H23 lung; 87.2% with NCI-H226 lung; 104% in the assay on NCI-H322M lung; 120% in the assay on HOP-62 NSCLC; 101% in the assay with NCI-H460 lung; 96.6% in the assay on HOP-92 NSCLC. Besides, the growth in the assay on NCI-H522 lung was 103%; with 786-0 renal, 100%; with COLO 205 colon it was 134%; in the assay on DU-145 prostate, 124%; in the assay on K-562 leukemia, 108%; in the assay with MALME-3M melanoma, 90.8%. Besides, the growth was 114% with MDA-MB-231 breast; 96.5% in the assay on RXF 393 renal; 93.4% with SF-268 CNS; 103% with SF-295 CNS; 115% with SF-539 CNS; 85.8% in the assay on UACC-257 melanoma. The growth with M14 melanoma is 105%.

Take `CCSc1nc(-c2cccs2)n2nc(-c3ccco3)cc2n1`: the growth in the assay with NCI-H23 lung was 95%; with NCI-H226 lung, 94.9%; with NCI-H322M lung, 116%; in the assay with HOP-62 NSCLC, 101%; in the assay on NCI-H460 lung, 104%; with HOP-92 NSCLC it was 71.3%. Besides, the growth with NCI-H522 lung is 91.8%; in the assay on 786-0 renal it was 113%; in the assay on COLO 205 colon, 123%; with DU-145 prostate, 113%; in the assay with K-562 leukemia, 100%; in the assay on MALME-3M melanoma it was 107%. Moreover, the growth is 91.6% in the assay with MDA-MB-231 breast; 107% in the assay with RXF 393 renal; 102% in the assay with SF-268 CNS; 99.4% with SF-295 CNS; 100% in the assay on SF-539 CNS; 103% in the assay on UACC-257 melanoma. Besides, the growth in the assay on M14 melanoma is 109%.

Regarding `CN[C@@H]1C(OC2[C@H](O[C@H]3[C@H](O)[C@@H](O)[C@H](N=C(N)N)[C@@H](O)[C@@H]3N=C(N)N)OC(C)[C@]2(O)CO)OC(CO)C(O)C1O` (some centres not stated), the growth was 103% in the assay on NCI-H23 lung; 108% in the assay on NCI-H226 lung; 111% in the assay on NCI-H322M lung; 107% in the assay on HOP-62 NSCLC; 113% with NCI-H460 lung; 118% in the assay with HOP-92 NSCLC. For the same compound, the growth was 112% in the assay on NCI-H522 lung; 106% in the assay on 786-0 renal; 109% in the assay with COLO 205 colon; 109% with DU-145 prostate; 113% with K-562 leukemia; 106% with MALME-3M melanoma. Besides, the growth in the assay with MDA-MB-231 breast was 104%; in the assay with RXF 393 renal, 114%; in the assay with SF-268 CNS, 118%; in the assay on SF-295 CNS, 103%; in the assay with SF-539 CNS, 109%; in the assay on UACC-257 melanoma it was 107%. Also, in the assay on M14 melanoma, the growth was 112%.

For the compound `Nc1ccn(C2O[C@H](CO)[C@@H](O)[C@@H]2O)c(=O)n1` (some centres not stated), the growth in the assay on NCI-H23 lung was 28.2%; in the assay on NCI-H226 lung, 34.3%; in the assay with NCI-H322M lung, 62.6%; in the assay on HOP-62 NSCLC, 26.7%; in the assay on NCI-H460 lung, 6.43% (active); in the assay on HOP-92 NSCLC, 53.8%. Further, the growth was 68.1% in the assay with NCI-H522 lung; 10.2% in the assay on 786-0 renal; 57.3% in the assay on COLO 205 colon; 29.6% in the assay on DU-145 prostate; 62.4% in the assay with K-562 leukemia; 57.2% in the assay on MALME-3M melanoma. The growth was 68.8% with MDA-MB-231 breast; 83.4% in the assay on RXF 393 renal; 34% in the assay on SF-268 CNS; 50.8% with SF-295 CNS; 72.4% with SF-539 CNS; 54.5% in the assay on UACC-257 melanoma. Besides, the growth with M14 melanoma was -15.7% (active).

Consider `C[C@H]1O[C@@H](O[C@H]2[C@@H](O)C[C@H](O[C@H]3[C@@H](O)C[C@H](O[C@H]4CC[C@]5(C)C6CC[C@]7(C)[C@@H](C8=CC(=O)OC8)CC[C@]7(O)C6CC[C@@H]5C4)O[C@@H]3C)O[C@@H]2C)C[C@H](O)[C@@H]1O` (some centres not stated), for which the growth in the assay with NCI-H23 lung is -47.5% (active); with NCI-H226 lung, -100% (active); in the assay on NCI-H322M lung, -84.9% (active); in the assay on HOP-62 NSCLC, -100% (active); in the assay with NCI-H460 lung, -97.3% (active); in the assay with HOP-92 NSCLC, -29.3% (active). Further, the growth in the assay with NCI-H522 lung was -65% (active); in the assay on 786-0 renal, -93.4% (active); in the assay on COLO 205 colon, -92.6% (active); with DU-145 prostate it was -100% (active); in the assay on K-562 leukemia it was -45% (active); in the assay with MALME-3M melanoma, -63.9% (active). For the same compound, the growth in the assay on MDA-MB-231 breast is -48.6% (active); in the assay on RXF 393 renal, -27.1% (active); in the assay on SF-268 CNS it was -100% (active); in the assay with SF-295 CNS it was -98.2% (active); with SF-539 CNS, -94.6% (active); with UACC-257 melanoma, -100% (active). Moreover, the growth in the assay with M14 melanoma was -81.1% (active).

`CC[n+]1c(/C=C/c2ccc(N3CCCC3)cc2)cccc1/C=C/c1ccc(N2CCCC2)cc1`: the growth in the assay on NCI-H23 lung is -67.9% (active); in the assay with NCI-H226 lung it was -65.7% (active); with NCI-H322M lung, -86.7% (active); in the assay on HOP-62 NSCLC it was -54.4% (active); in the assay with NCI-H460 lung, -84.3% (active); with HOP-92 NSCLC it was -73.3% (active). Moreover, the growth in the assay on NCI-H522 lung is -83.2% (active); with 786-0 renal, -82.3% (active); with COLO 205 colon it was -83.1% (active); in the assay with DU-145 prostate, -97.4% (active); in the assay on K-562 leukemia it was 8.88% (active); in the assay on MALME-3M melanoma, -82.2% (active). The growth in the assay on MDA-MB-231 breast was -80.6% (active); in the assay on RXF 393 renal it was -93.7% (active); in the assay on SF-268 CNS, -90.3% (active); with SF-295 CNS, -76.9% (active); in the assay with SF-539 CNS it was -87.2% (active); in the assay on UACC-257 melanoma, -92.5% (active). For the same compound, in the assay with M14 melanoma, the growth was -65.3% (active).

The values are drawn from PubChem BioAssay (NCI).
